High-throughput results as filed in PubChem.
Methyltransferases: Primary Screen for Target Class Profiling of Small Molecule Inhibitors of Methyltransferases; purified enzyme, MTase-Glo SAH luminescence; stronger effect = lower value; calls only at 40 µM; hit rate 3.9% among 25,000; call rule not given here
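Each enzyme was reacted with SAM and its substrate, with compounds tested once at 40 uM; SAH formed was read by MTase-Glo luminescence.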
The depositor's hits bear a star; i = inactive; + = active, no number; ! = not active in a repeat. Only a selection was taken, and hits are over-represented in it overall. % is scaled to controls: 0 for no effect and ±100 for the full control effect.

SMILES | Methyltransferases
O=C(NCc1ccncc1)c1ccc(-c2cccs2)nc1 | i
COC(=O)c1ccccc1NC(=O)c1ncn2c1C(=O)N(C1CC1)C(C)(C(=O)NCc1ccc(F)cc1)C2 (centres undefined) | i
Cc1ccc(Cn2nc3n(CC(C)C)c(=O)c4ccccc4n3c2=O)cc1 | i
N[C@@H](Cc1cc(I)c(Oc2cc(I)c(O)c(I)c2)c(I)c1)C(=O)O | +
COC(=O)[C@H](Cc1ccc([N+](=O)[O-])cc1)NC(=O)c1cccc2ccccc12 | i
CN(C)C/C=C/C(=O)Nc1cc2c(Nc3ccc(F)c(Cl)c3)ncnc2cc1OC1CCOC1 (centres undefined) | +
NC(=O)N1CCC(CC(=O)N2CCC(C3c4ncc(Br)cc4CCc4cc(Cl)cc(Br)c43)CC2)CC1 (centres undefined) | +
CNC(=O)CN1CCC(Oc2cc3c(Nc4cccc(Cl)c4F)ncnc3cc2OC)CC1 | +
CCOc1ccc(CN2C(=O)c3cc4sc(CC)cc4n3CC2(C)C(=O)NC2CCCCC2)cc1 (centres undefined) | i
CCc1cc2c(cc3n2CC(C)(C(=O)NC2CCC(C)CC2)N(CCC(C)C)C3=O)s1 (centres undefined) | i
CCC(C)(O)C(O)C(=O)OCc1ccc(O[C@@H]2O[C@H](CO)[C@@H](O)[C@H](O)[C@H]2O)c(OC)c1 (some centres undefined) | i
Cn1c(=O)n(C)c2cc(S(=O)(=O)N3CCN(C4CCCCC4)CC3)ccc21 | +
Cn1cc(-c2ccc3c(n2)CN(Cc2ccc(F)cc2)C(=O)CO3)cn1 | i
O=C(O[C@H]1[C@H](Oc2ccc(O)cc2CO)O[C@H](CO)[C@@H](O)[C@@H]1O)c1ccccc1 | i
C=C(C(=O)O)[C@@H]1CC=C2CCC[C@H](C)[C@@]2(C)C1 | i
CC(=O)c1c(C)cccc1O[C@@H]1O[C@H](CO)[C@@H](O)[C@H](O)[C@H]1O | +
CC(=O)N1CC[C@H](c2nc3ccc(C#N)cc3[nH]2)C1 | i
C=CC(=O)Nc1cccc(CN2C(=O)N(c3c(Cl)c(OC)cc(OC)c3Cl)Cc3cnc(NCCCCN(CC)CC)nc32)c1 | +
CCN1C(=O)c2cc3ccccc3n2CC1(C)C(=O)NCC(=O)NCc1ccc(C)o1 (centres undefined) | i
Cc1ccc(Cn2c(=O)c3ccc(C(=O)NC(C)C)cc3n3c(=O)n(Cc4ccc(Cl)cc4)nc23)cc1 | i
Cc1cc2c(cc1S(=O)(=O)N1CCN(c3ccc(F)cc3)CC1)n(C)c(=O)n2C | i
COc1ccc(OC)c(N2C(=O)c3cc4ccccc4n3CC2(C)C(=O)NC2CCCC2)c1 (centres undefined) | i
COc1ccccc1CN1C(=O)c2nc3ccccc3n2CC1(C)C(=O)NC1CCCCC1 (centres undefined) | i
CSc1ccc(CNC(=O)c2cc3n(n2)CC(C)(C(=O)NCCC(C)C)N(C)C3=O)cc1 (centres undefined) | i
CCOCCCNc1nc2c(S(=O)(=O)c3ccc(C)c(C)c3)nnn2c2ccc(Cl)cc12 | i
SMILES | Methyltransferases
CC1(C(=O)NC2CCCCC2)Cn2c(ccc2-c2ccco2)C(=O)N1Cc1cccnc1 (centres undefined) | i
Cc1cc(=O)oc2c(C=O)c(O)ccc12 | +
CCOCCCNC(=O)N1Cc2c(sc3c2CCCC3)-n2cccc2C1c1cccc(OCC)c1 (centres undefined) | i
CC(C)n1c(=O)c2ccc(C(=O)NC3CCCC3)cc2n2c(=O)n(CC(=O)NCc3ccccc3)nc12 | i
CN1CCc2cc(Cl)c(O)cc2[C@@H](c2ccccc2)C1 | i
CC(C)Cn1c(=O)c2ccc(C(=O)NC(C)C)cc2n2c(SCc3cccc(F)c3)nnc12 | i
COc1cccc(Nc2ncc3c(n2)C(C)(C(=O)N2CCN(c4ccccn4)CC2)CC3)c1 (centres undefined) | i
COc1ccc(CCN2C(=O)c3ccccc3CC2(C)C(=O)NC2CCCCC2)cc1OC (centres undefined) | i
CCC(C)NC(=O)c1ccc2c(=O)n(C(C)C)c3nn(CC(=O)c4ccc(F)cc4)c(=O)n3c2c1 (centres undefined) | i
CC1(C(=O)NC2CCCCC2)Cn2c(cc3sccc32)C(=O)N1CCc1ccc(Cl)cc1 (centres undefined) | i
CC(C)CNC(=O)c1ccc2c(=O)n(C)c3nn(Cc4ccc(F)cc4)c(=O)n3c2c1 | i
CC(C)OCCCN1C(=O)c2cc3sccc3n2CC1(C)C(=O)NC1CCCCC1C (centres undefined) | i
COc1ccc2cc3n(c2c1)CC(C)(C(=O)NC1CCCCC1)N(CCN1CCCCC1C)C3=O (centres undefined) | i
Cc1cccc(-c2nnc3n(CCc4ccccc4)c(=O)c4ccccc4n23)c1 | +
COc1nccc(N2CCC(CC(=O)N3CCN(C(C)=O)CC3)CC2)n1 | i
CCOc1ccc(CCNC(=O)CCc2nnc3n(Cc4ccc(C)cc4)c(=O)c4ccccc4n23)cc1 | i
CC1(C)CCC(CN2CCN(c3ccc(C(=O)NS(=O)(=O)c4ccc(NCC5CCOCC5)c([N+](=O)[O-])c4)c(Oc4cnc5[nH]ccc5c4)c3)CC2)=C(c2ccc(Cl)cc2)C1 | +
CC1CCCC(NC(=O)C2c3cccn3CC(=O)N2c2ccc(Cl)cc2)C1C (centres undefined) | i
CC1(C(=O)NCc2ccc(Cl)cc2)Cn2c(ccc2-c2ccco2)C(=O)N1Cc1ccc(F)cc1 (centres undefined) | i
C=C1C(=O)OC2/C=C(\C)CC/C=C(\C(=O)O)CC/C=C(\C)CCC12 (centres undefined) | i
C=CCn1c(=O)c2cnc(Nc3ccc(N4CCN(C)CC4)cc3)nc2n1-c1cccc(C(C)(C)O)n1 | +
CCCn1c(=O)c2ccc(C(=O)NC3CCCC3)cc2n2c(=O)n(Cc3cc(C)ccc3C)nc12 | i
CSc1ccc(CCN2C(=O)Cn3cccc3C2C(=O)NC2CCC(C)CC2)cc1 (centres undefined) | i
Cc1ccc(Cn2c(=O)c3ccc(C(=O)NCC(C)C)cc3n3c(=O)[nH]nc23)cc1 | i
CCOCCCNc1nc2c(S(=O)(=O)c3cc(C)ccc3C)nnn2c2ccccc12 | i
SMILES | Methyltransferases
CC(C)OCCCn1c(=O)c2cc(Cl)ccc2n2c(SCc3ccccc3F)nnc12 | i
C=Cc1ccc(CSc2nnc3n(CC(C)C)c(=O)c4ccccc4n23)cc1 | i
CC(C)=CC/C=C(\C)[C@H]1CC[C@]2(C)[C@@H]1[C@H](O)C[C@@H]1[C@@]3(C)CC[C@H](O)C(C)(C)[C@@H]3[C@@H](O[C@@H]3O[C@H](CO)[C@@H](O)[C@H](O)[C@H]3O)C[C@]12C | i
CC(C)CNC(=O)c1ccc2c(=O)n(C(C)C)c3nn(CC(=O)NC(C)C)c(=O)n3c2c1 | i
CCc1ccc(NC(=O)CSc2nnc3n(CC(C)C)c(=O)c4ccccc4n23)cc1 | i
COC(=O)c1cccc(NC(=O)N2Cc3c(sc4c3CCCC4)-n3cccc3C2c2ccccc2)c1 (centres undefined) | i
O=C(Nc1ccccc1)N1Cc2c(sc3c2CCCC3)-n2cccc2C1c1ccc(Cl)cc1 (centres undefined) | i
CCC1C(=O)N(C)c2cnc(Nc3ccc(C(=O)NC4CCN(C)CC4)cc3OC)nc2N1C1CCCC1 (centres undefined) | +
COc1cccc(CNC(=O)c2cc3n(n2)CC(C)(C(=O)NC2CCCCCC2)N(C)C3=O)c1 (centres undefined) | i
CN(CC(=O)Nc1ccc(Br)cc1F)S(=O)(=O)c1ccc2[nH]c3c(c2c1)CCCC3 | i
Cc1cccc(CN2C(=O)c3cc4ccccc4n3CC2(C)C(=O)NCc2ccccc2)c1 (centres undefined) | i
Cc1cccc(Cn2nc3n(Cc4ccccc4)c(=O)c4ccc(C(=O)NC(C)C)cc4n3c2=O)c1 | i
